# According to PubChem BioAssay AID1159580 (chemical genetic matrix, 2015):
# Screen size: about 5,500 compounds; about 2,000 (36%) were called active. Not shown: some 18% with an inconclusive outcome. The list shows a part of the results. Values without a mark were called inactive. Rule as the data show it: active = normalized growth mostly below about 0.91 (no sharp cut-off); inconclusive = no clear call, values can overlap the other calls; inactive = mostly above about 0.92.
# Test: chemical genetic growth profiling, strain panel (AID 1159580);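 also: tested at 20 µM; growth read once vehicle control cultures reached saturation at 30 °C; 1 = growth at the plate median or of vehicle wells; lower values mean less growth of the strain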
# Conditions: growth OD
# [1] = S. cerevisiae deletion strains, locus YAL013W, strain DEP1, active compounds read low
# [2] = S. cerevisiae deletion strains, locus YBR229C, strain ROT2, active compounds read low
# [3] = S. cerevisiae deletion strains, locus YDL101C, strain DUN1, active compounds read low
# [4] = S. cerevisiae deletion strains, locus YDR150W, strain NUM1, active compounds read low
# [5] = S. cerevisiae deletion strains, locus YEL061C, strain CIN8, active compounds read low
# [6] = S. cerevisiae deletion strains, locus YGR078C, strain PAC10, active compounds read low
# [7] = S. cerevisiae deletion strains, locus YHR030C, strain SLT2, active compounds read low
# [8] = S. cerevisiae deletion strains, locus YHR087W, strain rtc3, active compounds read low
# [9] = S. cerevisiae deletion strains, locus YJR043C, strain POL32, active compounds read low
# [10] = S. cerevisiae deletion strains, locus YJR075W, strain HOC1, active compounds read low
# [11] = S. cerevisiae deletion strains, locus YLR039C, strain RIC1, active compounds read low
# [12] = S. cerevisiae deletion strains, locus YLR058C, strain SHM2 (second series), active compounds read low
# [13] = S. cerevisiae deletion strains, locus YLR085C, strain ARP6, active compounds read low
# [14] = S. cerevisiae deletion strains, locus YLR262C, strain YPT6, active compounds read low
# [15] = S. cerevisiae deletion strains, locus YML094W, strain GIM5, active compounds read low
# [16] = S. cerevisiae deletion strains, locus YMR219W, strain ESC1, active compounds read low
# [17] = S. cerevisiae deletion strains, locus YMR263W, strain SAP30, active compounds read low
# [18] = S. cerevisiae deletion strains, locus YNL128W, strain TEP1, active compounds read low
# [19] = S. cerevisiae deletion strains, locus YNL153C, strain GIM3, active compounds read low
# [20] = S. cerevisiae deletion strains, locus YNL298W, strain CLA4 (second series), active compounds read low
# [21] = S. cerevisiae deletion strains, locus YNL322C, strain KRE1, active compounds read low
# [22] = S. cerevisiae deletion strains, locus YNR030W, strain Alg12, active compounds read low
# [23] = S. cerevisiae deletion strains, locus YPL055C, strain LGE1, active compounds read low
# [24] = S. cerevisiae deletion strains, locus YPL241C, strain CIN2, active compounds read low
# [25] = S. cerevisiae deletion strains, locus YPR135W, strain CTF4, active compounds read low
smiles,measurement,setting,value
O=C(NNC(=O)c1ccc[nH]1)Nc1cc(Cl)cc(Cl)c1,normalized growth,[1],1.01
same,normalized growth,[2],1
same,normalized growth,[3],0.991
same,normalized growth,[4],0.994
same,normalized growth,[5],0.996
same,normalized growth,[6],1
same,normalized growth,"S. cerevisiae deletion strains, locus YGR229C, strain SMI1, active compounds read low",1.02
same,normalized growth,[7],1.07
same,normalized growth,[8],1.02
same,normalized growth,[9],1.01
same,normalized growth,[10],1.01
same,normalized growth,"S. cerevisiae deletion strains, locus YKL190W, strain CNB1, active compounds read low",1.01
same,normalized growth,[11],1.05
same,normalized growth,[12],1.01
same,normalized growth,[13],1.04
same,normalized growth,[14],1.03
same,normalized growth,[15],0.992
same,normalized growth,[16],1
same,normalized growth,[17],1.02
same,normalized growth,[18],1.03
same,normalized growth,[19],0.988
same,normalized growth,[20],1.05
same,normalized growth,[21],0.996
same,normalized growth,[22],1.01
same,normalized growth,"S. cerevisiae deletion strains, locus YOL006C, strain TOP1, active compounds read low",1.08
same,normalized growth,[23],1.02
same,normalized growth,[24],0.922
same,normalized growth,[25],1
same,normalized growth,"S. cerevisiae strains, strain wild type, active compounds read low",1.02
Clc1cc(Cl)cc(Br)c1,normalized growth,[1],1.03
same,normalized growth,[2],1.02
same,normalized growth,[3],1.02
same,normalized growth,"S. cerevisiae deletion strains, locus YDL134C, strain PPH21, active compounds read low",1.02
same,normalized growth,[4],1.04
same,normalized growth,[5],1.03
same,normalized growth,[6],1.01
same,normalized growth,[7],1.1
same,normalized growth,[8],1.05
same,normalized growth,[9],1.01
same,normalized growth,[10],1
same,normalized growth,[11],1.09
same,normalized growth,[12],1.02
same,normalized growth,[13],1.14
same,normalized growth,[14],1.07
same,normalized growth,[15],1.04
same,normalized growth,[16],1.02
same,normalized growth,[17],1.02
same,normalized growth,[18],1.02
same,normalized growth,[19],1.01
same,normalized growth,[20],1.08
same,normalized growth,[21],1.02
same,normalized growth,[22],1.05
same,normalized growth,[23],1.03
same,normalized growth,[24],1.04
same,normalized growth,[25],1.16
O=C(Nc1ccc(F)cc1)c1cc(Br)ccc1O,normalized growth,"S. cerevisiae deletion strains, locus YAR019C, strain CDC15, active compounds read low",0.91
same,normalized growth,"S. cerevisiae deletion strains, locus YBL105C, strain PKC1, active compounds read low",0.907
same,normalized growth,"S. cerevisiae deletion strains, locus YBR135W, strain CKS1, active compounds read low",0.901
same,normalized growth,"S. cerevisiae deletion strains, locus YBR136W, strain MEC1, active compounds read low",0.913
same,normalized growth,"S. cerevisiae deletion strains, locus YBR160W, strain CDC28, active compounds read low",0.899
same,normalized growth,"S. cerevisiae deletion strains, locus YDL017W, strain CDC7, active compounds read low",0.898 (active)
same,normalized growth,"S. cerevisiae deletion strains, locus YDL028C, strain MPS1, active compounds read low",0.909
same,normalized growth,[3],0.952
same,normalized growth,"S. cerevisiae deletion strains, locus YDL108W, strain KIN28, active compounds read low",0.897
same,normalized growth,"S. cerevisiae deletion strains, locus YDL132W, strain cdc53, active compounds read low",0.94
same,normalized growth,"S. cerevisiae deletion strains, locus YDL214C, strain PRR2, active compounds read low",0.867
same,normalized growth,"S. cerevisiae deletion strains, locus YDR052C, strain DBF4, active compounds read low",0.905 (active)
same,normalized growth,"S. cerevisiae deletion strains, locus YDR054C, strain cdc34, active compounds read low",0.876 (active)
same,normalized growth,"S. cerevisiae deletion strains, locus YDR226W, strain ADK1, active compounds read low",0.941
same,normalized growth,"S. cerevisiae deletion strains, locus YDR477W, strain SNF1, active compounds read low",0.882
same,normalized growth,"S. cerevisiae deletion strains, locus YER123W, strain YCK3, active compounds read low",0.806
same,normalized growth,"S. cerevisiae deletion strains, locus YER133W, strain GLC7, active compounds read low",0.908
same,normalized growth,"S. cerevisiae deletion strains, locus YFL009W, strain cdc4, active compounds read low",0.887 (active)
same,normalized growth,"S. cerevisiae deletion strains, locus YFL029C, strain CAK1, active compounds read low",0.894
same,normalized growth,"S. cerevisiae deletion strains, locus YFR003C, strain YPI1, active compounds read low",0.907
same,normalized growth,"S. cerevisiae deletion strains, locus YFR019W, strain FAB1, active compounds read low",0.901
same,normalized growth,"S. cerevisiae deletion strains, locus YFR028C, strain CDC14, active compounds read low",0.863 (active)
same,normalized growth,"S. cerevisiae deletion strains, locus YGR040W, strain KSS1, active compounds read low",0.797
same,normalized growth,"S. cerevisiae deletion strains, locus YGR052W, strain FMP48, active compounds read low",0.901
same,normalized growth,"S. cerevisiae deletion strains, locus YGR092W, strain DBF2, active compounds read low",0.614
same,normalized growth,"S. cerevisiae deletion strains, locus YHR079C, strain IRE1, active compounds read low",0.827
same,normalized growth,"S. cerevisiae deletion strains, locus YHR082C, strain KSP1, active compounds read low",0.813
same,normalized growth,"S. cerevisiae deletion strains, locus YHR205W, strain SCH9, active compounds read low",0.615
same,normalized growth,"S. cerevisiae deletion strains, locus YIL147C, strain SLN1, active compounds read low",0.918
same,normalized growth,"S. cerevisiae deletion strains, locus YJL095W, strain BCK1, active compounds read low",0.791
same,normalized growth,"S. cerevisiae deletion strains, locus YJL128C, strain PBS2, active compounds read low",0.957
same,normalized growth,"S. cerevisiae deletion strains, locus YJL157C, strain FAR1, active compounds read low",0.83
same,normalized growth,"S. cerevisiae deletion strains, locus YJR016C, strain ILV3, active compounds read low",0.923
same,normalized growth,"S. cerevisiae deletion strains, locus YJR066W, strain TOR1 (second series), active compounds read low",0.904
same,normalized growth,"S. cerevisiae deletion strains, locus YJR066W, strain TOR1, active compounds read low",0.786
same,normalized growth,"S. cerevisiae deletion strains, locus YKL048C, strain ELM1, active compounds read low",0.891
same,normalized growth,"S. cerevisiae deletion strains, locus YKL067W, strain YNK1, active compounds read low",0.853
same,normalized growth,"S. cerevisiae deletion strains, locus YKL101W, strain HSL1, active compounds read low",0.817
same,normalized growth,"S. cerevisiae deletion strains, locus YKL193C, strain SDS22, active compounds read low",0.901
same,normalized growth,"S. cerevisiae deletion strains, locus YKL203C, strain TOR2, active compounds read low",0.873
same,normalized growth,"S. cerevisiae deletion strains, locus YLR113W, strain HOG1, active compounds read low",0.804 (active)
same,normalized growth,"S. cerevisiae deletion strains, locus YLR133W, strain CKI1, active compounds read low",0.835
same,normalized growth,"S. cerevisiae deletion strains, locus YLR403W, strain SFP1, active compounds read low",0.834
same,normalized growth,"S. cerevisiae deletion strains, locus YML070W, strain DAK1, active compounds read low",0.86
same,normalized growth,"S. cerevisiae deletion strains, locus YMR001C, strain CDC5, active compounds read low",0.908
same,normalized growth,"S. cerevisiae deletion strains, locus YMR205C, strain PFK2 (second series), active compounds read low",0.832
same,normalized growth,"S. cerevisiae deletion strains, locus YMR277W, strain FCP1, active compounds read low",0.884 (active)
same,normalized growth,"S. cerevisiae deletion strains, locus YNL006W, strain LST8, active compounds read low",0.923
same,normalized growth,"S. cerevisiae deletion strains, locus YNL020C, strain ARK1, active compounds read low",0.797
same,normalized growth,"S. cerevisiae deletion strains, locus YNL161W, strain CBK1, active compounds read low",0.913
same,normalized growth,"S. cerevisiae deletion strains, locus YNL183C, strain NPR1, active compounds read low",0.758
same,normalized growth,"S. cerevisiae deletion strains, locus YNL207W, strain RIO2, active compounds read low",0.907
same,normalized growth,"S. cerevisiae deletion strains, locus YNL222W, strain SSU72, active compounds read low",0.902
same,normalized growth,"S. cerevisiae deletion strains, locus YNL307C, strain MCK1 (second series), active compounds read low",0.776
same,normalized growth,"S. cerevisiae deletion strains, locus YOL078W, strain AVO1, active compounds read low",0.898
same,normalized growth,"S. cerevisiae deletion strains, locus YOL136C, strain PFK27, active compounds read low",0.837
same,normalized growth,"S. cerevisiae deletion strains, locus YOR061W, strain CKA2, active compounds read low",0.773
same,normalized growth,"S. cerevisiae deletion strains, locus YOR119C, strain RIO1, active compounds read low",0.881
same,normalized growth,"S. cerevisiae deletion strains, locus YOR231W, strain MKK1, active compounds read low",0.845
same,normalized growth,"S. cerevisiae deletion strains, locus YOR329C, strain SCD5, active compounds read low",0.912
same,normalized growth,"S. cerevisiae deletion strains, locus YPL031C, strain PHO85, active compounds read low",0.865
same,normalized growth,"S. cerevisiae deletion strains, locus YPL153C, strain RAD53, active compounds read low",0.777
same,normalized growth,"S. cerevisiae deletion strains, locus YPL204W, strain HRR25, active compounds read low",0.862
same,normalized growth,"S. cerevisiae deletion strains, locus YPL209C, strain IPL1, active compounds read low",0.909
same,normalized growth,"S. cerevisiae deletion strains, locus YPL256C, strain CLN2, active compounds read low",0.837 (active)
same,normalized growth,"S. cerevisiae deletion strains, locus YPR025C, strain CCL1, active compounds read low",0.907
same,normalized growth,"S. cerevisiae deletion strains, locus YPR106W, strain ISR1, active compounds read low",0.914
same,normalized growth,"S. cerevisiae deletion strains, locus YPR111W, strain DBF20, active compounds read low",0.893
same,normalized growth,"S. cerevisiae deletion strains, strain NNK1, active compounds read low",0.927
same,normalized growth,"S. cerevisiae deletion strains, strain TSCII, active compounds read low",0.902
